# Source: PubChem BioAssay (NCATS)
# Results filed as inconclusive are left out. A call without a number means that no potency is given here. Calls of active or inactive are those of the source. Calls follow the shape of the dose curve; as a rule, active = well fitted inhibition curve with a large enough effect; inconclusive = small, poorly fitted or top-dose-only effect; inactive = flat fitted curve, though single readings scatter.
# Assay: qHTS to identify inhibitors of the type 1 interferon - major histocompatibility complex class I in skeletal muscle: primary screen against the NCATS LOPAC collection (AID 1347405);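 also: lytic HiBiT luminescence reporting HLA-B protein level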
# Details: iHSKM muscle cells, IFN-b-induced MHC-I HiBiT luminescence, 24 h; series mostly up to 45.9 µM
# Summary of the method: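 Cells: C25cl48 human myoblasts, HiBiT-tagged HLA-B*08:01, stimulated with IFN-beta 4.0 ng/ml. Compounds are titrated 1:4.3 over 7 points from 46 uM final and incubated 24 hrs; endogenous MHC class I is quantified by HiBiT lytic luminescence.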
# Potency is read from the fitted curve at half-maximal effect.
row,Compound,Potency
1,CCN(CC)c1ncnc2c1ncn2[C@@H]1O[C@H](COP(=O)(O)OP(=O)(O)C(Br)(Br)P(=O)(O)O)[C@@H](O)[C@H]1O,inactive
2,Oc1ccccc1O,inactive
3,COc1ccccc1CNCCCCCCNCCCCCCCCNCCCCCCNCc1ccccc1OC,inactive
4,O=P(O)(O)C(Cl)(Cl)P(=O)(O)O,inactive
5,CNCC[C@H](Oc1ccc(C(F)(F)F)cc1)c1ccccc1,inactive
6,CC(=O)SCC[N+](C)(C)C,inactive
7,O=c1cc(-c2ccccc2)oc2c(O)c(O)ccc12,inactive
8,CC(C)(C)c1ccc(S(=O)(=O)/C=C/C#N)cc1,7.08 µM (active)
9,CSc1nc(N)c2ncn([C@@H]3O[C@H](COP(=O)(O)OP(=O)(O)OP(=O)(O)O)[C@@H](O)[C@H]3O)c2n1,inactive
10,CC(N)C(=O)OC(C)(C)Cc1ccc(Cl)cc1 (configuration not stated),inactive
11,N=c1ccn2c(n1)O[C@H]1[C@H](O)[C@@H](CO)O[C@H]12,inactive
12,NC(=O)C(=O)O,inactive
13,CCN1/C(=C/C(C)=O)Sc2ccc(OC)cc21,inactive
14,COc1ccc(/C=C2\COc3ccc(C)cc3C2=O)cc1O,14.1 µM (active)
15,O=C(O)CNC(=O)C(CS)Cc1ccccc1 (configuration not stated),inactive
16,Cn1ncc(S(=O)(=O)Cc2ccccc2)c(Br)c1=O,inactive
17,OCC1O[C@H]([S-])[C@H](O)[C@@H](O)[C@@H]1O.[Au+] (some centres not stated),17.8 µM (active)
18,CN1CC(=O)N/C1=N/C(=O)Nc1cccc(Cl)c1,inactive
19,C[C@@H](CN1CCC(Cc2ccccc2)CC1)[C@@H](O)c1ccc(O)cc1,inactive

row,Compound,Potency
1,NCCCCC(=O)O,inactive
2,O=C(Nc1ccc2[nH]ncc2c1)C1CCC1,inactive
3,COc1cc(C(O)CO)ccc1OS(=O)(=O)O (configuration not stated),inactive
4,CN[C@H](CC(C)C)C(=O)N[C@H]1C(=O)N[C@@H](CC(N)=O)C(=O)N[C@H]2C(=O)N[C@H]3C(=O)N[C@H](C(=O)N[C@H](C(=O)O)c4cc(O)cc(O)c4-c4cc3ccc4O)[C@H](O)c3ccc(c(Cl)c3)Oc3cc2cc(c3O[C@@H]2O[C@H](CO)[C@@H](O)[C@H](O)[C@H]2O[C@H]2C[C@](C)(N)[C@H](O)[C@H](C)O2)Oc2ccc(cc2Cl)[C@H]1O,inactive
5,OCC1O[C@H](O)C(Cl)C(O)C1O (some centres not stated),inactive
6,O=Nc1ccc2oc(=O)ccc2c1,inactive
7,C=CC(C)=C[C@@]1(C)SC(=O)C(C)=C1O,inactive
8,CC[C@H]1OC(=O)[C@H](C)C(O[C@H]2C[C@@](C)(OC)[C@@H](O)[C@H](C)O2)[C@H](C)[C@@H](OC2O[C@H](C)C[C@H](N(C)C)[C@H]2O)[C@](C)(O)C[C@@H](C)CN(C)[C@H](C)[C@@H](O)[C@]1(C)O (some centres not stated),inactive
9,Nc1ccn([C@H]2O[C@H](CO)[C@@H](O)C2(F)F)c(=O)n1,inactive
10,Nc1nc2ccc(Cl)cc2n2c(-c3ccccc3)nnc12,inactive
11,NCCCCCCCCCCN,inactive
12,O=C(O)c1cc(=O)c2c(Cl)cc(Cl)cc2[nH]1,inactive
13,NCCCS(=O)(=O)O,inactive
14,Nc1nc2c(ncn2[C@@H]2O[C@H](CO)[C@@H](O)[C@@H]2O)c(=O)[nH]1,inactive
15,NC(CCCP(=O)(O)O)C(=O)O (configuration not stated),inactive
16,Brc1c(Br)c(Br)c2n[nH]nc2c1Br,inactive
17,Nc1nc(SCc2ccc([N+](=O)[O-])cc2)c2ncn([C@@H]3O[C@H](CO)[C@@H](O)[C@H]3O)c2n1,inactive
18,CN1C2CCC1CC(OC(=O)C(O)c1ccccc1)C2 (configuration not stated),inactive
